From PubChem BioAssay (NCATS)
Records with an inconclusive call do not appear. Activity calls are given as the source filed them. The call rests on the fitted dose curve; in most records, active means well fitted curve in the direction sought with a large enough effect; inconclusive means small, poorly fitted or top-dose-only effect, or another doubt; inactive means no such curve, though single readings can be large; an effect the other way counts as inactive or inconclusive.

Assays:
[1] = qHTS for Activators of Parkin Expression: LOPAC Validation Assay (NLuc Reporter) (AID 720572)
In short: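 Compound effects on Parkin promoter activity were measured as NanoLuc luminescence after 24 h at 37 C. The neuronal reporter line also carried FLuc, which was read first. LOPAC compounds were tested at 7 concentrations, with normalization to DMSO (0%) and positive control (100%).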

[2] = qHTS for Activators of Parkin Expression: LOPAC Validation Assay (FLuc Reporter) (AID 720573)
In short: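 Neuronal cell line stably expressing FLuc/NLuc coincidence reporter under the Parkin promoter, 1,500 cells/well, dosed 24 h after seeding in 7-point series for 24 h at 37 C. FLuc luminescence read; normalized to DMSO and positive control (100%).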

[3] = target: T1, Hexokinase-4 (Homo sapiens) + Glucokinase regulatory protein (Homo sapiens) (UniProt P35557+Q14397); test: qHTS assay for inhibitors of recombinant human GCK-GKRP interaction: Diaphorase-coupled assay (AID 743205)
In short: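 Compounds pre-incubated 20 min with substrate, then 10 nM GST-GCK with 10 nM FLAG-GKRP added. GCK activity coupled via G6PDH and diaphorase to resorufin (5 mM glucose, 0.4 mM ATP, 0.15 mM NADP+, pH 7.6), read kinetically over 30 minutes at Ex 525/Em 590 nm.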

[4] = target: T1, Hexokinase-4 (Homo sapiens) + Glucokinase regulatory protein (Homo sapiens); test: qHTS assay for inhibitors of recombinant human GCK-GKRP interaction: ADP-Glo assay (AID 743206)
In short: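 Pin-transferred compounds meet a 15 nM GST-GCK/15 nM FLAG-GKRP/2 uM S6P mix (dispense concentrations). ATP is then added to 0.4 mM final with 5 mM glucose, and the reaction runs 60 min at room temperature. ADP is quantified luminescently.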

[5] = target: T1, Hexokinase-4 (Homo sapiens) + Glucokinase regulatory protein (Homo sapiens); test: qHTS assay for inhibitors of recombinant human GCK-GKRP interaction: HTRF assay (AID 743207)
In short: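 HTRF binding of 5 nM GST-GCK and 5 nM FLAG-GKRP with 2 uM S6P in pH 7.1 Hepes buffer (MgCl2, KCl, DTT, Tween 20, BSA). Anti-FLAG XL665 and anti-GST donor added, 60 min at room temperature; 665/615 nm read, normalized to with- and without-GCK controls.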

[6] = qHTS for compounds that reverse cellular toxicity of Amyloid beta (A-beta) peptide in yeast: LOPAC Validation Assay (AID 720559)
In short: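 Yeast expressing toxic A-beta grown with pinned compounds at 30 C for 48 hr. Growth measured as absorbance at 600 nm; data normalized to DMSO and to an equimolar FeCl3/clioquinol mixture as positive control.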

Measured: Potency

T1 sequence (P35557 whole entry, looked up): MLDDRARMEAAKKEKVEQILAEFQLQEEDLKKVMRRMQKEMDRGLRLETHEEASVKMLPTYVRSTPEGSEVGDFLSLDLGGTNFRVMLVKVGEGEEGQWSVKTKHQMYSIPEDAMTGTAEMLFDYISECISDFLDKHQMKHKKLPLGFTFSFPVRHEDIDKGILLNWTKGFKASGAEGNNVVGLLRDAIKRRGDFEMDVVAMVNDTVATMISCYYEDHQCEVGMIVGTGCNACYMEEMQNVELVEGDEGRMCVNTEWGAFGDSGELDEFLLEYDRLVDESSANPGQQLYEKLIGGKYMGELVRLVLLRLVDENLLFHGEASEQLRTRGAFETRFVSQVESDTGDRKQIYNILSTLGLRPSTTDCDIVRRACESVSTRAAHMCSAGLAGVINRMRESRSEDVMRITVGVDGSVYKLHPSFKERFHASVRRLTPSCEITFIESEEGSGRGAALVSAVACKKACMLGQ
T1 sequence (Q14397 whole entry, looked up): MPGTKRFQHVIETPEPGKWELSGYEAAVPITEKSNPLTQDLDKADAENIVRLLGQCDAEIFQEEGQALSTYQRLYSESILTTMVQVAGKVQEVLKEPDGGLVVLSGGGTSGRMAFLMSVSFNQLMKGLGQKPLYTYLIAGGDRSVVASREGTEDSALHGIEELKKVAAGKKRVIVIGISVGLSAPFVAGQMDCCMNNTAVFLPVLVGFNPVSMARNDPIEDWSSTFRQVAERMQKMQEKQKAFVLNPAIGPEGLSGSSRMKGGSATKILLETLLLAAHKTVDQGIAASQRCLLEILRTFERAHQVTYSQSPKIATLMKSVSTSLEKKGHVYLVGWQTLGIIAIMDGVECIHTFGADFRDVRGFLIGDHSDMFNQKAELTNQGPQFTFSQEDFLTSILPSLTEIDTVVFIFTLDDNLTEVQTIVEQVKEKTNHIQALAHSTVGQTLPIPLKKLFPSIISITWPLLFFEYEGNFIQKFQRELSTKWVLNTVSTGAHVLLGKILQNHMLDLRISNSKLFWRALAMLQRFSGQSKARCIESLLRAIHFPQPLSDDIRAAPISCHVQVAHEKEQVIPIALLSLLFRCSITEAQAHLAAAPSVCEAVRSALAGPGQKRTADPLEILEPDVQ

O=C(CCNNC(=O)c1ccncc1)NCc1ccccc1
inactive: [1] | [2] | [3] | [4] | [5]

CNC1(C)C2CCC(C2)C1(C)C (stereo unspecified)
inactive: [1] | [2] | [3] | [4] | [5]

NCCCNCCSP(=O)(O)O
inactive: [6] | [1] | [3] | [4] | [5]

CCN1CCC[C@H]1CNC(=O)c1c(O)c(Cl)cc(Cl)c1OC
inactive: [1] | [2] | [3] | [4] | [5]

NC/C=C/C(=O)O
inactive: [1] | [2] | [3] | [4] | [5]

CN(C)CCCN1c2ccccc2Sc2ccc(C(F)(F)F)cc21
inactive: [1] | [2] | [3] | [4] | [5]

O=C1CC2(CCCC2)CC(=O)N1CCCCN1CCN(c2ncccn2)CC1
inactive: [6] | [1] | [2] | [3] | [4] | [5]

CSc1ccc(C(=O)c2[nH]c(=O)[nH]c2C)cc1
inactive: [3] | [4] | [5]

CCCCNc1c(C(=O)OCC)c(C)nc2c1cnn2CC
inactive: [6] | [1] | [2] | [3] | [4] | [5]

COC(=O)C1=C(C)NC(C)=C(C(=O)OC(C)(C)CN(C)CCC(c2ccccc2)c2ccccc2)C1c1cccc([N+](=O)[O-])c1 (stereo unspecified)
inactive: [6] | [1] | [3] | [4] | [5]

NC(=O)c1ncn([C@@H]2O[C@H](CO)[C@@H](O)[C@H]2O)c1O
inactive: [6] | [1] | [2] | [3] | [4] | [5]
